Results taken from PubChem BioAssay (NCI).
About 83,000 compounds went through this panel and 20% of them were active in at least one assay; those are over-represented in the sample as a whole.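 Single-concentration screen, 48 h exposure, 96-well plates. Endpoint: percent growth. Below 10 = active.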 Active and inactive are the calls of the source.

Test system: HL-60(TB) leukemia
Test: NCI-60 one-dose screen, 48 h (100 = growth as untreated, 0 = no growth, -100 = all killed)
Details: 10 µM unless noted

Q: `CC(C)(C)C(=O)OCOP(=O)(OCOC(=O)C(C)(C)C)C1CC(O)N(O)C1=O` (centres undefined) was tested. Which growth did it give?
A: 13.1% (inactive)

Q: `O=C1c2ccccc2OC=C(c2ccccc2)N1CCCCN1CCCCC1` was tested. Which growth did it give?
A: 58.1% (inactive)

Q: `COc1ccc(/C=C\c2cc(OC)c(OC)c(OC)c2)cc1OC(=O)c1cccc(Cn2cc(CCOC(=O)[C@H](N)Cc3cn(C)c4ccccc34)nn2)c1` was tested. Which growth did it give?
A: -42.7% (active)

Q: `COc1ccc(CCN2CCC(CN(C)Cc3cnn(-c4ccccc4)c3)CC2)cc1` was tested. Which growth did it give?
A: 6.41% (active)

Q: For `O=c1cn[nH]c2ccc(Br)cc12`, which growth is on record?
A: 85.5% (inactive)

Q: Which growth does the source give for `CN(CCCNC(=O)CCOCCOCCOCCNC(=O)Cc1ccc2ccc3cccc4ccc1c2c34)CCCNc1cc(-c2ccc3ccccc3c2)nc2ccccc12` here?
A: -77.6% (active)

Q: Which growth does the source give for `CC1(C)Oc2cc3oc(=O)ccc3cc2C[C@@H]1OCCOS(=O)(=O)c1ccc(C#N)cc1` here?
A: 100% (inactive)

Q: For `N[C@@H](CCCCNCC(=O)O)C(=O)O`, which growth is on record?
A: 106% (inactive)

Q: `CC(=O)NC(O)C(Cl)Cl` (centres undefined) was tested. Which growth did it give?
A: 105% (inactive)

Q: With `Cc1c[nH]c(=O)n(Cc2nnc(CCC(=O)c3nc4ccccc4[nH]3)o2)c1=O` as the compound, how does the growth read?
A: -0.434% (active)

Q: Which growth does the source give for `Cc1nc(Nc2cn[nH]c2C(=O)Nc2ccc(CN3CCN(C)CC3)cc2)c2ccsc2n1` here?
A: 113% (inactive)

Q: How did the growth turn out when `CN(Cc1ccccc1)c1ccc(SC#N)cc1` was run?
A: 17.5% (inactive)

Q: With `N#C/C(=C\c1cn(Cc2ccccc2)c2ccccc12)C(=O)Nc1ncc(Cc2ccccc2Cl)s1` as the compound, how does the growth read?
A: 93.1% (inactive)

Q: Which growth does the source give for `C=C1C(=O)O[C@H]2[C@H]1CC/C(COC(=O)NCC(=O)Nc1ccc(OC)c(C(N)=O)c1O)=C\CC[C@@]1(C)O[C@@H]21` here?
A: -7.13% (active)
